A selection: hits, their analogues and other compounds. The true share with any hit is near 19%.
Shiga toxin inh = inhibitors of Shiga toxin in Vero cells. Vero cells, Shiga toxin protein synthesis inhibition reporter. AID 2315. 9.2% of 290,000 active. inhibition, % at 38.7 µM; in the data active = inhibition mostly above about 28%, no sharp cut-off; inactive = mostly below about 43%; note: 0% is about no effect
Pf growth 48h = P. falciparum growth inhibition at 48 hours (one generation) | P. falciparum luciferase growth in erythrocytes, 48 h | Potency, µM (titrated, usually from 28.7 µM), for inactives: top-dose activity change, negative = inhibition, usual class: inhibitors | 5.9% of 310,000 active | AID 504832; note: potency is the fitted concentration of half-maximal effect; % is set by controls: 0 for no effect and ±100 for the full control effect
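Erythrocytes infected with P. falciparum carrying an integrated firefly luciferase reporter (2% hematocrit, 0.1% parasitemia final) were exposed to compounds in RPMI 1640 with 0.5% Albumax at 37 C, 5% CO2. Growth inhibition was scored as reduced luminescence.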
Lassa entry inh = blocks Lassa virus binding to or entry into cells; Lassa virus pseudotype entry inhibition, cell reporter; 1.2% of 300,000 active; Potency, µM (titrated, usually from 37.9 µM), without a hit: at the top dose activity change, negative = inhibition, actives largely listed as inhibitors; calls by dose curve; tested in HEK293 cells; note: potency is the fitted concentration of half-maximal effect; % is set by controls: 0 for no effect and ±100 for the full control effect; nearly all actives have a fitted effect of over 50% in size
MARV entry inh = blocks Marburg virus binding to or entry into cells | Marburg virus pseudotyped entry inhibition, cell reporter | Potency, µM (top dose mostly 37.8 µM), for inactives: at the highest dose activity change, negative = inhibition, actives largely listed as inhibitors | 1.8% of 300,000 active | AID 540276; calls by dose curve; tested in HEK293 cells; note: potency is the fitted concentration of half-maximal effect; % is set by controls: 0 for no effect and ±100 for the full control effect
Pf growth 96h = P. falciparum growth inhibition at 96 hours. P. falciparum luciferase reporter growth, 96 h. Potency, µM (highest dose often 28.7 µM), for inactives: at the top dose activity change, negative = inhibition, usual class: inhibitors. 6.9% of 320,000 active; note: potency is the fitted concentration of half-maximal effect; % is set by controls: 0 for no effect and ±100 for the full control effect
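Readout is luminescence from an integrated firefly luciferase in P. falciparum. Red cells, 2% hematocrit and 0.05% parasitemia final, were cultured with compound through two parasite generations (96 hours) at 37 C, 5% CO2.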
Cycloheximide cs = counter-screen hit for Shiga toxin inhibitors, cycloheximide. max response, %. AID 2314. cell reporter, cycloheximide protein synthesis inhibition counterscreen. 12% of 300,000 active; in the data active = max response mostly above about 13%, no sharp cut-off; inactive = mostly below about 14%; note: read at 38.3 µM for the half of the compounds with a filed dose; 0% is about no effect
The depositor's hits bear a star; u = inconclusive; x = no result shown; [ ] = another dose, or the depositor's remark. Unless noted, calls come from the whole dose curve; as a rule, active = well fitted inhibition curve with a large enough effect; inconclusive = small, poorly fitted or top-dose-only effect, or another doubt; inactive = no such curve, though single readings can be large or run the other way.

SMILES | Shiga toxin inh | Pf growth 48h | Lassa entry inh | MARV entry inh | Pf growth 96h | Cycloheximide cs
Cc1ccc(CN2C(=O)CC(Nc3ccc(N4CCOCC4)cc3)C2=O)cc1 (centres undefined) | -6 | -1% | x | x | 56% | -1
COc1ccc(C(=O)N2CCC(O)(c3ccc(F)cc3)CC2)cc1OC | -14 | 8% | -1% | 23%[46.1 µM] | x | -1
O=S(=O)(c1ccccc1)N1c2cc(Cl)ccc2Oc2nc3ccccc3nc21 | 94* | u | 10% | -8% | u | 65*
CC1=Nc2cc([N+](=O)[O-])ccc2NC(C)(C)C1 | 115* | u | x | x | 39% | 62*
Clc1cccc(CN2CCN(c3ncccn3)CC2)c1Cl | 14 | 19% | x | x | 13µM* | -2
O=C(CSc1nc2ccccc2s1)N/N=C/c1ccco1 | 29 | 39% | 6% | 0% | 13% | 14*
CNC(=O)CC1C(=O)N(C)C(=S)N1NC(=O)c1ccccc1 (centres undefined) | -5 | 0% | 7% | 1% | u | -2
COc1ccc(/C=C2\SC(=Nc3ccccc3OC)NC2=O)cc1 | 69 | 0.33µM* | x | x | 34% | 20*
O=[N+]([O-])c1ccccc1S(=O)(=O)N1CCN(c2ccccc2)CC1 | -7 | 10% | x | x | 0% | 7
CCCNC(=O)Cn1cnc2sc(C(=O)N3CCN(CCC)CC3)c(C)c2c1=O | -2 | -1% | -14% | 5% | 0.37µM* | -8
Cc1nc(Cl)sc1C(=O)Nc1ccc(C(C)(C)C)cc1 | 91* | 17% | 18%[46.1 µM] | 1%[46.1 µM] | -65% | 50*
O=C(Nc1ccccc1N1CCCCC1)c1cc(S(=O)(=O)N2CCOCC2)ccc1F | x | 10µM* | u | u | 0% | x
O=C(Nc1scc(-c2ccccc2)c1C(=O)O)c1ccc(F)cc1 | 20* | 30% | x | x | 6% | 24*
O=C(O)c1ccc(NS(=O)(=O)c2ccc(NC(=O)c3ccccc3Cl)cc2)cc1 | -3 | 22% | x | x | 6.6µM* | 1
CC1CCCN(C(=O)c2ccc(COc3ccccc3Br)cc2)C1 (centres undefined) | 15 | x | -12% | 11% | u | 9.1*
O=C(c1cccc(Cl)c1)N1CCC(=O)N([C@H](COCc2cccc(Cl)c2)Cc2ccccc2)CC1 | 3 | x | x | x | x | 13
OCCC1CN(CC2CCCCC2)CCN1C1CCCC1 (centres undefined) | x | 1% | 0%[46.1 µM] | u | -14% | 2
N#C/C(=C\c1cccnc1)C(=O)Nc1ccc(O)cc1F | -4 | 1% | 3%[46.1 µM] | 0%[46.1 µM] | 3% | -4
C/C(=N/NC(=O)c1ccc2c(c1)OCO2)c1ccc(Br)s1 | 49* | 58% | x | x | u | 16
CCCNC1=C(C)C(=O)C2=C(C1=O)C(COC(N)=O)[C@]1(OC)C3NC3CN21 (some centres undefined) | -7 | 1.3µM* | u | 6.3µM* | 0.19µM* | -2
Cc1ccc(NC2=C/C(=N/S(=O)(=O)c3cccs3)c3ccccc3C2=O)cc1C | 50* | 0.66µM* | 4% | -7% | 11% | 31*
Cc1cccc(C)c1NC(=O)Cn1c(=O)n(Cc2ccc(C(=O)NCc3ccco3)cc2)c(=O)c2sccc21 | x | x | u | 3%[46.1 µM] | x | x
CC(=O)c1ccc(NC(=O)[C@@]2(CC(=O)O)CC(/C=C/c3ccccc3)=NO2)cc1 | -11 | 12% | x | x | 36% | -2
Cc1ccc(Nc2nc(C)nc3c2oc2ccccc23)cc1 | 22 | u | -16% | u | u | 11*
Cc1ccc(-n2nc(-c3cccnc3)cc2C(=O)N2CCOCC2)c(C)c1 | -10 | u | u | 23%[46.1 µM] | x | -2
SMILES | Shiga toxin inh | Pf growth 48h | Lassa entry inh | MARV entry inh | Pf growth 96h | Cycloheximide cs
CCNC(=S)N1N=C2c3ccccc3CCC2C1c1ccc(F)cc1 (centres undefined) | 15 | 7.4µM* | u | u | 2.6µM* | -3
Cc1ccc(-c2n[nH]c3c2C(c2ccccc2)N(c2ccc(C(=O)O)cc2)C3=O)cc1 (centres undefined) | 18 | u | u | -28%[46.1 µM] | u | -3
Fc1cccc(/C=N/Nc2ccc(Cl)nn2)c1 | 47 | -17% | x | x | 133% | 41*
COc1ccc([C@]23Cc4cc(C#N)ccc4[C@H](O2)c2c(cc(-c4ccccc4)oc2=O)O3)cc1 | x | x | x | 7%[14.2 µM] | x | x
CCOC(=O)CSc1nc2sc3c(c2c(=O)n1-c1ccc(OCC)cc1)CCN(C)C3 | -5 | 13µM* | x | x | 0.74µM* | 5
CC(C)CNC(=S)N1CCC(c2nc(-c3ccc(F)cc3)no2)CC1 | 15 | -11% | -19% | u | u | -2
Cc1cc(C)c2c3c(sc2n1)C1(CCSCC1)C(C#N)=C(N)O3 | 29* | -10% | -28% | -25% | x | 18
COc1cccc(NC(=O)c2cccc(Cl)c2)c1 | x | 94% | x | x | 163% | x
Oc1ccc(Br)cc1/C=N/N1CCN(Cc2ccccc2)CC1 | 3 | 19% | -2% | u | 39% | -3
COC(=O)NCC12CC3CC(C1)CC(CNC(=O)OC)(C3)C2 | 16 | u | -4% | u | u | -6
Cc1ccc(O)c(NC(=O)c2ccc3c(c2)C(=O)N(CC(C)C)C3=O)c1 | x | 44% | 4%[46.1 µM] | 12%[46.1 µM] | u | 33*
COc1ccc(NC(=O)c2cc(-c3cccs3)on2)cc1OC | 36 | -5% | 1% | 6% | -15% | 24*
CCOc1ccc(C(=O)Nc2ccccc2OC(F)F)cc1 | 65* | 12% | -4% | 20%[46.1 µM] | u | 10
CCCCOC(=O)Nc1cccc(C(=O)OCC)c1 | 83* | 97% | -23% | u | 216% | 21*
O=C(Nc1ccccc1N1CCN(C(=O)c2ccc(Cl)cc2)CC1)c1cccc(F)c1 | -3 | u | u | u | 14% | 1
Cc1c(-c2cc(C(=O)O)no2)cnn1C | 50* | 2% | -8% | -4%[46.1 µM] | 30% | 29*
COc1ccc(Br)cc1CN1CCC(N2CCCC2)CC1 | -13 | 9.3µM* | x | x | u | -2
NC(=O)CC(NC(=O)Cc1cccc2ccccc12)c1ccc(NCCc2cccc(F)c2)c([N+](=O)[O-])c1 (centres undefined) | -5 | u | x | x | 8% | -3
Cc1cccc(NC(=O)CN(C)S(=O)(=O)c2cnc[nH]2)c1C | x | x | 19%[46.1 µM] | 11%[46.1 µM] | x | x
CCOc1ccc(NC(=O)c2ccc(OCC3CCCO3)cc2)cc1S(=O)(=O)N(CC)CC (centres undefined) | x | 10µM* | -2% | -39% | 10µM* | x
Cc1ccc(-n2c(C)cc(/C=N/NC(=O)CC3(C)OCCO3)c2C)c(C)c1 | 15 | 9.3µM* | -19% | -27%[46.1 µM] | -23% | 9
CC(CN1CCN(C)CC1)OC(=O)c1ccc(Cl)cc1Cl (centres undefined) | 22 | u | 3% | 12% | u | 21
COC(=O)c1ccccc1NC(=O)C1=CC(c2cccs2)=NS(=O)(=O)N1C | -1 | 16% | 0%[46.1 µM] | -28%[46.1 µM] | 38% | 2
Cc1ccccc1CSCCNC(=O)CN(c1ccc2c(c1)OCO2)S(C)(=O)=O | -10 | u | u | -1% | 60% | -1

High-throughput results: PubChem, National Center for Advancing Translational Sciences (NCATS)
